According to PubChem BioAssay (Tox21):
Unmarked numbers belong to inactive results. Inconclusive results are not listed. Entries that show only a call come without a potency. Activity calls are given as the source filed them. Unless noted, the call rests on the fitted dose curve; in most records, active means well fitted curve in the direction sought with a large enough effect in the repeat runs; inconclusive means weak or mixed curves; inactive means no such curve, though single readings can be large; an effect the other way counts as inactive or inconclusive.

Legend:
[1] = qHTS assay for small molecule agonists of the p53 signaling pathway (AID 651631; calls by dose curve; further: nearly all actives have a fitted effect of over 15% in size)
How it was run: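 HCT-116 cells carrying a stable p53 response element–beta-lactamase reporter were plated, rested 5 h at 37 °C, then exposed to compound in DMSO for 16 h at 37 °C; reporter activity was read as FRET substrate fluorescence after 2 h at room temperature.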

[2] = qHTS assay for small molecules that induce genotoxicity in human embryonic kidney cells expressing luciferase-tagged ATAD5 (AID 651632); further: nearly all actives have a fitted effect of over 15% in size
How it was run: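 A rise in luciferase signal from ATAD5-tagged HEK293T cells marks genetic stress. Cells were exposed to compounds for 16 hr at 37C, 5% CO2, then luciferase was quantified after a 30 min room-temperature incubation with Amplite.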

[3] = qHTS assay for small molecule agonists of the p53 signaling pathway - cell viability (AID 651633; calls by dose curve; further: nearly all actives have a fitted effect of over 30% in size; further: potency means the concentration at half of the fitted maximal effect)
How it was run: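 p53RE-bla cells, seeded at 4,000 per well and rested 5 h at 37 C/5% CO2, received compounds in DMSO for 16 h at 37 C. CellTiter-Glo was then added, and luminescence was read after 30 min at room temperature to gauge cytotoxicity.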

[4] = qHTS assay for small molecule disruptors of the mitochondrial membrane potential - cell viability (AID 720634; calls by dose curve;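 further: human HepG2 liver cancer cells; series mostly up to about 83 µM; nearly all actives have a fitted effect of over 20% in size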)
How it was run: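 Cytotoxicity was quantified from ATP content by CellTiter-Glo luminescence in the same wells as the MMP dye read-out. HepG2 (2,000 cells/well) were plated overnight and exposed to compounds for 1 hr at 37 C.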

[5] = qHTS assay for small molecule disruptors of the mitochondrial membrane potential (AID 720635); further: potency means the concentration at half of the fitted maximal effect
How it was run: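 HepG2 cells (2,000/well) attached overnight at 37C, then took compound for 1 hr at 37C, 5% CO2. Mito-MPS dye was added for 30 min; fluorescence was read at 490/535 nm (monomers) and 540/590 nm (aggregates).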

[6] = qHTS assay to test for compound auto fluorescence at 590 nm (red) in HepG2 cells (AID 720674)
How it was run: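 Intrinsic compound fluorescence in the red window (Ex/Em 540/590 nm) is measured in attached HepG2 cells exposed for 1 hr, DMSO vehicle as baseline, benchmarked to Rose Bengal sodium.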

[7] = qHTS assay to test for compound auto fluorescence at 535 nm (green) in HepG2 cells (AID 720675)
[8] = qHTS assay to test for compound auto fluorescence at 460 nm (blue) in HEK293 cells (AID 720678)
How it was run: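 Triamterene serves as the blue fluorophore standard. Compound signal at 405/460 nm is read in HEK293 wells (2,000 cells, 10% dialyzed FBS) after overnight treatment at 37C.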

[9] = qHTS assay to test for compound auto fluorescence at 590 nm (red) in HEK293 cells (AID 720679)
How it was run: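 We plated HEK293 cells in 10% dialyzed FBS medium, let them adhere for 4-5 hr, then added 23 nL compound. Overnight at 37C and 5% CO2 preceded fluorescence measurement at 540/590nm.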

[10] = qHTS assay to test for compound auto fluorescence at 535 nm (green) in HEK293 cells (AID 720680)
[11] = qHTS assay to test for compound auto fluorescence at 460 nm (blue) in HEK293 cell free culture (AID 720681)
How it was run: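 Test compounds were pinned into cell-free culture medium (DMEM with 10% FBS) and fluorescence was read directly at Ex/Em 405/460 nm. Signals were expressed as fluorescence equivalents of triamterene, with DMSO vehicle as control.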

[12] = qHTS assay to test for compound auto fluorescence at 535 nm (green) in HEK293 cell free culture (AID 720682)
How it was run: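 Read-out: 485/535 nm fluorescence intensity, calibrated against fluorescein. Medium only (DMEM + 10% FBS, no cells); test compound or DMSO vehicle added by pintool before plate reading.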

[13] = qHTS assay to test for compound auto fluorescence at 590 nm (red) in HEK293 cell free culture (AID 720683)
How it was run: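 Tox21 10K library compounds were pinned into cell-free DMEM with 10% FBS and fluorescence was read at excitation 540 nm. Activity is expressed as Rose Bengal sodium equivalency.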

[14] = qHTS assay to test for compound auto fluorescence at 590 nm (red) in HepG2 cell free culture (AID 720684)
How it was run: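 Readout: intrinsic compound fluorescence at 590 nm emission after 540 nm excitation, scaled to Rose Bengal sodium. Matrix was cell-free MEM with 10% FBS; DMSO vehicle wells served as control.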

[15] = qHTS assay to test for compound auto fluorescence at 460 nm (blue) in HepG2 cells (AID 720687)
How it was run: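 Cells (2,000/well in MEM with 10% FBS) attached overnight at 37 C, then were exposed to compound or DMSO for 1 hr at 37 C, 5% CO2. Fluorescence read at Ex/Em 405/460 nm, expressed as triamterene-equivalent signal.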

[16] = biological target: Glucocorticoid receptor (Homo sapiens) (UniProt P04150); assay: qHTS assay to identify small molecule agonists of the glucocorticoid receptor (GR) signaling pathway (AID 720691; active means well fitted activation curve with a large enough effect in the signal ratio in the repeat runs, not every such curve was filed as active; the % refers to the signal ratio)
How it was run: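 Agonist-mode qHTS in HeLa cells stably expressing a glucocorticoid-response-element beta-lactamase reporter. Fluorescence intensity read with FRET substrate (2 h, room temperature) after 18 h compound treatment at 37 C.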

[17] = biological target: Glucocorticoid receptor (Homo sapiens) (UniProt P04150); assay: qHTS assay to identify small molecule antagonists of the glucocorticoid receptor (GR) signaling pathway (AID 720692; active means well fitted inhibition curve with a large enough effect in the signal ratio in the repeat runs, not every such curve was filed as active; the % refers to the signal ratio)
How it was run: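 Inhibition of dexamethasone-driven (5 nM final) beta-lactamase expression was measured in GRE-reporter HeLa cells over 18 h at 37C. Fluorescence was read after 2 h with the B/G FRET substrate at room temperature.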

[18] = qHTS assay for small molecules that induce genotoxicity in human embryonic kidney cells expressing luciferase-tagged ATAD5 - cell viability (AID 651634; calls by dose curve; further: nearly all actives have a fitted effect of over 25% in size; further: potency means the concentration at half of the fitted maximal effect)
How it was run: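 Cytotoxicity counter-readout: after 15.5 hr compound treatment at 37C, live-cell protease activity in ATAD5-luciferase HEK293T cells measured by CellTiter-Fluor fluorescence, 30 min development at 37C.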

[19] = qHTS assay to test for compound auto fluorescence at 460 nm (blue) in HepG2 cell free culture (AID 720685)
How it was run: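 Cell-free plates of MEM plus 10% FBS received 23 nL compound or DMSO vehicle; blue-channel (405/460 nm) intensity scored against triamterene as reference fluorophore.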

[20] = qHTS assay to test for compound auto fluorescence at 535 nm (green) in HepG2 cell free culture (AID 720686)

Glucocorticoid receptor (Homo sapiens), sequence (P04150 whole entry, looked up): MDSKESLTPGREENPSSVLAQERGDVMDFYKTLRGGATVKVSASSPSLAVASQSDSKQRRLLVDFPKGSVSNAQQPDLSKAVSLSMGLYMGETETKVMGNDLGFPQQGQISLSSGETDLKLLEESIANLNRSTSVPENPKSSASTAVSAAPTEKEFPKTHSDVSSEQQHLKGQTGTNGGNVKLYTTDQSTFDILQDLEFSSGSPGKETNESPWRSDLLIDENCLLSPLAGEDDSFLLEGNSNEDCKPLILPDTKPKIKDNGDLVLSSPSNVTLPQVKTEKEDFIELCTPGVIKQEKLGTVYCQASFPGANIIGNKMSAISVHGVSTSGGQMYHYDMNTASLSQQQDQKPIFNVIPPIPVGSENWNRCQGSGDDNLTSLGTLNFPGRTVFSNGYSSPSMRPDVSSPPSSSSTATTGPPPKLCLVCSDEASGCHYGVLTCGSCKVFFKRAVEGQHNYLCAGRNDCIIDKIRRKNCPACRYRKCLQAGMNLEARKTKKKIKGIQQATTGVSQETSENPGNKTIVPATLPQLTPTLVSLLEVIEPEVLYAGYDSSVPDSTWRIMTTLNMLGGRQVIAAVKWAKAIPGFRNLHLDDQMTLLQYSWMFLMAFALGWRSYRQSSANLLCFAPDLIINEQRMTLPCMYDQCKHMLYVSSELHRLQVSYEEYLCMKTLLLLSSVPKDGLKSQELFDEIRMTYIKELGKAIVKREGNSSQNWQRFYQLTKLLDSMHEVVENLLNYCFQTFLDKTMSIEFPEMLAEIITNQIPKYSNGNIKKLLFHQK

SMILES | Potency [1] | Potency [2] | Potency [3] | outcome [4] | Potency [5] | outcome [6] | outcome [7] | Potency [8] | outcome [9] | outcome [10] | Potency [11] | outcome [12] | outcome [13] | outcome [14] | Potency [15] | Potency [16] | Potency [17] | Potency [18] | Potency [19] | outcome [20]
Cc1c[nH]c2ccccc12 | inactive | inactive | inactive | inactive | inactive | inactive | inactive | inactive | inactive | inactive | inactive | inactive | inactive | inactive | inactive | inactive | inactive |  |  | 
Cc1cc(CCC(=O)OCCOCCOCCOC(=O)CCc2cc(C)c(O)c(C(C)(C)C)c2)cc(C(C)(C)C)c1O | inactive | inactive | inactive |  | 59.6 µM (active) | inactive | inactive | inactive |  | inactive | inactive | inactive | inactive | inactive | inactive | inactive |  | inactive | inactive | inactive
CCCCCCCCCCCCCCCCCC(=O)OCC(CC)CCCC (configuration not stated) | inactive |  | inactive | inactive | inactive | inactive | inactive | inactive | inactive | inactive | inactive | inactive |  | inactive | inactive |  |  | inactive | inactive | inactive
C=C(C)C(=O)OCCC(F)(F)C(F)(F)C(F)(F)C(F)(F)C(F)(F)C(F)(F)F | inactive | inactive | inactive | inactive | inactive | inactive | inactive | inactive |  | inactive | inactive | inactive | inactive | inactive | inactive | inactive | inactive |  | inactive | inactive
CCCCCCC(O)CCCCCCCCCCC(=O)OC (configuration not stated) | inactive | inactive | inactive | inactive | inactive | inactive | inactive | inactive | inactive | inactive |  | inactive | inactive | inactive | inactive | inactive |  |  | inactive | inactive
Cc1ccc(N(CCO)CCO)cc1 | inactive | inactive | inactive | inactive |  |  | inactive | inactive | inactive |  | inactive | inactive | inactive | inactive | inactive | inactive | inactive |  | inactive | 
CCOC(=O)C(C)O (configuration not stated) | inactive | inactive | inactive |  |  | inactive | inactive |  | inactive | inactive | inactive | inactive | inactive | inactive | inactive | inactive | inactive | inactive | inactive | 
CCN(CC)c1ccc(C(=C2C=CC(=[N+](CC)CC)C=C2)c2ccc(S(=O)(=O)O)cc2S(=O)(=O)[O-])cc1 | inactive | inactive | 27.3 µM (active) |  |  | inactive | inactive | inactive | inactive | inactive |  | inactive | inactive | inactive | inactive | inactive |  | 27.3 µM (active) | inactive | inactive
